# Test results taken from PubChem BioAssay (NCATS).
# A number with no mark means an inactive call. Where a call stands in place of a potency, no number is given. The source made the active and inactive calls. The call rests on the fitted dose curve; in most records, active means well fitted inhibition curve with a large enough effect; inconclusive means small, poorly fitted or top-dose-only effect; inactive means flat fitted curve, though single readings scatter.
# Test system: Nanoluciferase (engineered Oplophorus gracilirostris luciferase)
# Assay: Primary Nanoluciferase (NLuc) qHTS assay for identification of artifact compounds. (AID 1845222)
# Settings: NLuc-conditioned medium, Nano-Glo luminescence, 5 min; series mostly up to 54.1 µM
# In short: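 Luminescence from secreted NLuc (filtered, 1:55-diluted S16 cell medium) read 5 min after Nano-Glo substrate; compounds preincubated 15 min, RT. Hill fits of inhibition normalized to DMSO and no-enzyme.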
Compound,Potency,"activity, negative = inhibition"
CC(C)CC(=O)O[C@@H]1OC=C(CO[C@@H]2O[C@H](CO)[C@@H](O)[C@H](O)[C@H]2O)[C@H]2[C@@H]3O[C@H]3[C@@](O)(CO)[C@@H]12,inactive,
C/C=C/C=C/C=C/C(=O)OC1C=C(C=O)C(O)(C(=O)O)C2(C)CCCC(C)(C)C12 (configuration not stated),inactive,
CC(CCC1(O)OC2CC3C4CCC5CC(O[C@@H]6O[C@H](CO)[C@@H](O)[C@H](O)[C@H]6O[C@@H]6O[C@@H](C)[C@H](O)[C@@H](O)[C@H]6O)C(O)CC5(C)C4CCC3(C)C2C1C)CO[C@@H]1O[C@H](CO)[C@@H](O)[C@H](O)[C@H]1O (some centres not stated),,2.24% [at 11.6 µM]
Cc1nc(Nc2n[nH]c3c2CN(C(=O)NC(CN(C)C)c2ccccc2)C3(C)C)c2sccc2n1 (configuration not stated),inactive,
CC(=O)OCC1(O)CCC2C(COC3OC(CO)C(O)C(O)C3OC(=O)/C=C/c3ccc(O)cc3)=COC(OC(=O)CC(C)C)C21 (configuration not stated),inactive,
CC1=CC(=O)[C@H]2C(C)(C)CCC[C@]2(C)[C@@]1(O)CO,inactive,
CC1CCC2C(C)(C)[C@@H](O)CC[C@]2(C)C12Cc1c(O)cc3c(c1O2)CN(C(CCC(=O)O)C(=O)O)C3=O (some centres not stated),inactive,
CCCC(=O)NCCc1csc(-c2ccc(Cl)cc2)n1,inactive,
CC1(C)CCC2(C(=O)OC3OCC(O)C(O)C3O)CCC3(C)C(=CCC4C5(C)CC(O)C(OC6OC(COC7OCC(O)C(O)C7O)C(O)C(O)C6O)C(C)(C)C5CCC43C)C2C1 (configuration not stated),,0.507% [at 11.6 µM]
CC(C)=CC/C=C(\C)[C@H]1CC[C@]2(C)[C@@H]1[C@H](O)C[C@@H]1[C@@]3(C)CC[C@H](O)C(C)(C)[C@@H]3[C@@H](O[C@@H]3O[C@H](CO)[C@@H](O)[C@H](O)[C@H]3O)C[C@]12C,inactive,
CC1OC(OC2C(O)C(OC3CCC4(C)C(CCC5(C)C4CC=C4C6CC(C)(COC7OC(CO)C(O)C(O)C7O)CC(O)C6(C)CCC45C)C3(C)C)OC(C(=O)O)C2O)C(O)C(O)C1OC1OCC(O)C(O)C1O (configuration not stated),,-3.08% [at 11.6 µM]
C=C1C(=O)OC2C1CCC(=C)C1CC(OC(C)=O)C(=C)C12 (configuration not stated),inactive,
CC1=C(C(=O)O)/C(=C/CO[C@@H]2O[C@H](COC(=O)/C=C/c3ccc(O)cc3)[C@@H](O)[C@H](O)[C@H]2O)C(O)C1 (some centres not stated),inactive,
Cn1cc(S(=O)(=O)c2ccc(Cl)cc2)c2cccc(N3CCNCC3)c21,inactive,
CC(C)=CCC/C(C)=C/CO[C@@H]1O[C@H](CO)[C@@H](O)[C@H](O)[C@H]1O,inactive,
CNC(=O)c1ccccc1Nc1cc(Nc2ccc(N3CCOCC3)cc2OC)ncc1C(F)(F)F,inactive,
O=C(c1cc2c(cc1F)OC(c1ccc(F)cc1)(c1ccc(Cl)cc1Cl)O2)N1CCOCC1 (configuration not stated),inactive,
COC(=O)/C=C/C12COC(C)(C)C1C(O)C(OC(C)=O)C1(C)C2CCC2(C)C(c3ccoc3)OC(=O)C3OC321 (configuration not stated),inactive,
C=C(CCC1=C(C)[C@H]2[C@H](CC3[C@@H]4CC=C5C[C@@H](O)C[C@@H](O)[C@]5(C)C4[C@H](O)C[C@@]32C)O1)CO[C@@H]1O[C@H](CO)[C@@H](O)[C@H](O)[C@H]1O (some centres not stated),inactive,
CC1CCC2(C=O)C(CO)=CCCC2C1(C)CC(=O)O (configuration not stated),inactive,
CC1CCC23COC(=O)C2=CC(O)CC3C1(C)CCC1=CC(O)OC1=O (configuration not stated),inactive,
CC(=O)N1CCN(C(=O)Cc2ccc(Nc3ncc(F)c(Nc4ccc(C(=O)Nc5ccccc5Cl)cc4)n3)cc2)CC1,inactive,
Cc1cc2c(c(=O)[nH]1)OC(C(O)CC(C)C)O2 (configuration not stated),inactive,
CCC(O)C(C)C1CCC(C(C)C(=O)O)O1 (configuration not stated),inactive,
C=C1CCC2C(C)(C)C(O)CCC2(C)C1CCC(C)CCO (configuration not stated),inactive,
CC[C@]1(O)CC2CN(CCc3c([nH]c4ccccc34)[C@@](C(=O)OC)(c3cc4c(cc3OC)N(C)[C@H]3[C@@](O)(C(=O)OC)[C@H](OC(C)=O)[C@]5(CC)C=CCN6CC[C@]43[C@@H]65)C2)C1 (some centres not stated),inactive,
CO[C@H]1/C=C/C=C/C=C/C[C@H](OC(=O)[C@@H](C)NC(=O)C2CCCCC2)[C@H](C)[C@@H](O)/C(C)=C/CCc2cc(O)cc(c2)NC(=O)C1,inactive,
